The values below come from PubChem BioAssay AID720621 (The Scripps Research Institute Molecular Screening Center, 2013).

This test deals with Fibrinogen beta chain (Homo sapiens) (UniProt P02675). The test can be described thus: fibrin DD(E) probe displacement, second cyclic peptide – biochemical, fluorescence polarization, human fibrin, counter-screen for fibrin DD(E)-Tn6 binding project, confirmation (AID 720621).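 Further: 0% = median of compound wells and 100% = wells with Aha-Tn7 blocking peptide.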 Particulars: TRITC-Tn6 fluorescence polarization displacement, at 8.3 µM, stronger effect = higher value. (In general: In fluorescence polarisation assays a small probe gives low polarisation when free and higher when bound to something large.)

Some of the results follow. Values without a mark were called inactive.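 How the source made its calls: active means inhibition above the mean of test compounds lying between the control limits plus 3 SD of those (cut at about 14% in these data); inactive means the rest.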

Chain of Fibrinogen beta chain (Homo sapiens) (P02675 whole entry, looked up): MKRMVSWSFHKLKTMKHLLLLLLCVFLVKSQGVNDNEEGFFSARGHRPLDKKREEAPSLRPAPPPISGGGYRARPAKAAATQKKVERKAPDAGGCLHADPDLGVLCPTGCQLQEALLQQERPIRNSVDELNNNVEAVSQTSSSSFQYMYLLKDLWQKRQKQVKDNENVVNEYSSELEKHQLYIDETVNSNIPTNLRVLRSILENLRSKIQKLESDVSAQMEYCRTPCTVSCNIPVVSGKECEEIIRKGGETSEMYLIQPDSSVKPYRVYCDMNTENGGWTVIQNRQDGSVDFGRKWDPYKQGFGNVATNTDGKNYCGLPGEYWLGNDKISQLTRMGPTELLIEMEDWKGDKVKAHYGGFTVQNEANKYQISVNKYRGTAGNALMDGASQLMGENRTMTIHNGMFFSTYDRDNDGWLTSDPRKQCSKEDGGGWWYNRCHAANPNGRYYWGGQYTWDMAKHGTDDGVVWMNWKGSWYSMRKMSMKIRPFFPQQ

Regarding `COc1ccc2c(c1O)-c1cccc3c1[C@@H](C2)N(C)CC3`, the inhibition (usually the drop in the measured response relative to a control, in per cent) was -6.45%.
For the compound `Cc1cc(N2CCNC[C@@H]2C)ccc1N1CC[C@H](O)C1`, the inhibition is 2.02%.
